Values joined by “and” are separate entries in the source; they are usually repeats but may differ in a detail not shown here. Identical values can stand only once. Results filed as inconclusive are left out. Some structures have more than one record in an assay (separate samples or runs), and their calls can disagree. Active and inactive are the calls of the source. The calls were made as follows, unless noted: active = hit-call score of the fitted dose curve at least 0.9, where 1 is the maximum; inactive = score below 0.9.

Here are results for 13 compounds from PubChem BioAssay (EPA / NIEHS).

Read-out in assay [1]: Interleukin-8 (IL8), CXCL8 (gene 3576)
The assay is described as follows: BSK_3C_IL8: BioMAP Diversity Plus: 3C Assay for Interleukin-8 (IL8) Biomarker Activity (AID 2283020). The note with it: primary human endothelial cells (HUVEC); actives raise or lower the signal. The essentials:
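IL-8 was measured by ELISA in HUVEC cultures 24 h after chemical dosing, with gain or loss of signal fitted relative to DMSO. Parallel SRB total-protein staining tracked overt cytotoxicity.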

Read-out in assay [2]: Monokine induced gamma interferon (MIG), CXCL9 (gene 4283)
The assay is described as follows: BSK_3C_MIG: BioMAP Diversity Plus: 3C Assay for Monokine induced gamma interferon (MIG) Biomarker Activity (AID 2283021).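 As to AC50: MIG protein level measured by immunoassay in the treated endothelial cultures.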 The note with it: primary human endothelial cells (HUVEC); actives raise or lower the signal. In a few lines:
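ELISA measurement of MIG in human umbilical vein endothelial cells 24 h after treatment. Cytotoxicity tracked by SRB staining in parallel cultures; gain or loss of signal fitted relative to DMSO.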

Assay [3] addresses human Vitamin D Receptor (VDR), VDR (gene 7421) (UniProt P11473). The assay is described as follows: ATG_VDR_TRANS: Attagene TRANS-FACTORIAL HepG2 Assay for human Vitamin D Receptor (VDR) (AID 2283022; active = hit-call score of the fitted dose curve at least 0.9, where 1 is the maximum). The essentials: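 HepG2 cells were transiently transfected with GAL4-UAS reporter units and a chimeric VDR-Gal4 construct, then dosed for 24 hours. Reporter mRNA was quantified by RT-PCR, fluorescent labeling, HpaI digestion and capillary electrophoresis; gain of signal analysed vs DMSO.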

Assay [4] can be described thus: BSK_3C_SRB: Viability Assessment in the BioMAP Diversity Plus: 3C Assay (AID 2283023).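 Also: fitted both ways against DMSO so a hit may be signal rise or drop.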 The note with it: primary human endothelial cells (HUVEC). The essentials: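 Human umbilical vein endothelial cells in the 3C system, treated 24 h. Total protein measured by 0.1% sulforhodamine B staining after 10% TCA fixation, read at 560 nm; bidirectional fit versus DMSO.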
Read-out in assay [5]: Matrix Metallopeptidase 1 (MMP1), MMP1 (gene 4312)
Put plainly: BSK_BE3C_MMP1: BioMAP Diversity Plus: BE3C Assay for Matrix Metallopeptidase 1 (MMP1) Biomarker Activity (AID 2283024). To be noted: primary human bronchial epithelial cells; actives raise or lower the signal. In a few lines:
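ELISA measurement of MMP-1 after 24 h compound exposure of primary human bronchial epithelial cells. Changes in either direction fitted relative to DMSO; parallel SRB staining checked overt cytotoxicity.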

Read-out in assay [6]: Pselectin, SELP (gene 6403)
The assay is described as follows: BSK_4H_Pselectin: BioMAP Diversity Plus: 4H Assay for Pselectin Biomarker Activity (AID 2283026). The note with it: primary human endothelial cells (HUVEC); actives raise or lower the signal. The essentials: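 ELISA of surface P-selectin on HUVEC, 24 h after dosing, with parallel SRB staining (0.1% after 10% TCA fixation, 560 nm) for overt cytotoxicity. Activity fitted in both directions relative to DMSO.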

Assay [7] can be described thus: BSK_4H_SRB: Viability Assessment in the BioMAP Diversity Plus: 4H Assay (AID 2283027).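 Also: cells exposed to compound for 24 h before staining.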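 As to AC50: curves fitted both ways versus DMSO so AC50 may be loss or gain.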 The note with it: primary human endothelial cells (HUVEC). The essentials:
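Cytotoxicity read-out in primary human endothelial cells: after 24 h compound exposure, cells were TCA-fixed (10%), stained with 0.1% SRB and absorbance taken at 560 nm. Values fitted in both directions relative to DMSO.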

Assay [8] can be described thus: BSK_BE3C_SRB: Viability Assessment in the BioMAP Diversity Plus: BE3C Assay (AID 2283028).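 As to AC50: fitted both ways so AC50 may mark signal gain or loss versus DMSO.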 The note with it: primary human bronchial epithelial cells. In a few lines:
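Human bronchial epithelial primary cells in confluent culture, 24 h after chemical dosing; total protein by 0.1% SRB staining after 10% TCA fixation, read at 560 nm. Bidirectional fitting versus DMSO baseline.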

Read-out in assay [9]: Thrombomodulin, THBD (gene 7056)
Put plainly: BSK_3C_Thrombomodulin: BioMAP Diversity Plus: 3C Assay for Thrombomodulin Biomarker Activity (AID 2283029). The note with it: primary human endothelial cells (HUVEC); actives raise or lower the signal. The essentials:
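ELISA measurement of thrombomodulin on HUVEC surface 24 h after chemical dosing; activity fitted in both directions relative to DMSO vehicle.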

A short description of assay [10]: BSK_3C_Vis: BioMAP Diversity Plus: 3C Assay for Morphology Visualization (AID 2283025).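 Also: fitted both ways so gain or loss versus DMSO counts.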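 As to AC50: light microscopy image of cell morphology used as background control.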 The note with it: primary human endothelial cells (HUVEC). The essentials:
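Light-microscopy visualization of HUVEC cultures at 24 h post-treatment, with DMSO as baseline for bidirectional fitting.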

Sequence of human Vitamin D Receptor (VDR), VDR (gene 7421) (P11473 whole entry, looked up, the tested form may be a part): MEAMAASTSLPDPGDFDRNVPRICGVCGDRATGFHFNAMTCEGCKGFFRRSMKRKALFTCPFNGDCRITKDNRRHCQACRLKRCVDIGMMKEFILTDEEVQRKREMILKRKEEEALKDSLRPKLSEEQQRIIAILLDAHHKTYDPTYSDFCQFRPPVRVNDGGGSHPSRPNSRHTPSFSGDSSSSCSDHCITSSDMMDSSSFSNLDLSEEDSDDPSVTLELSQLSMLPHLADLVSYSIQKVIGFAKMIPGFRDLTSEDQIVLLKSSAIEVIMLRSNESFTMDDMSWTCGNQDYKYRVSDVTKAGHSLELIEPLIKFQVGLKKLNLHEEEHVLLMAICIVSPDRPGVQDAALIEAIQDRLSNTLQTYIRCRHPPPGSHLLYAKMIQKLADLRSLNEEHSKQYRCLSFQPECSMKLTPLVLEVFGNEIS

Turning to `C=CC(=O)OCC(F)(F)C(F)(F)C(F)(F)C(F)(F)C(F)(F)C(F)(F)C(F)(F)C(F)F`, the outcome in assay [1], in [2], in assay [3], in assay [4], in assay [5] and in assay [6] was inactive. Also, the outcome in assay [7] and in [8] was inactive. The AC50 (usually the concentration giving half of the maximal activity seen) in assay [9] was 5.95 µM (active) and 19.2 µM (active).
For `O=C=Nc1cccc2c(N=C=O)cccc12`, the outcome in [1], in [2], in assay [4], in [5], in [10] and in [6] was inactive. Further, the outcome in assay [7], in assay [8] and in assay [9] was inactive.
As to `NC(=O)C(F)(F)C(F)(F)C(F)(F)F`, the result in [1], in [2], in [3], in assay [4], in assay [5] and in assay [6] was inactive. For the same compound, the outcome in assay [7], in assay [8] and in assay [9] was inactive. Moreover, in assay [9], the AC50 is 5.95 µM (active).
As to `C[Si](Cl)(Cl)CCC(F)(F)C(F)(F)C(F)(F)C(F)(F)C(F)(F)C(F)(F)F`, the outcome in assay [1], in assay [2], in [3], in assay [4], in assay [5] and in assay [6] was inactive. In addition, the result in assay [7], in assay [8] and in assay [9] was inactive.
Take `OCC(O)CC(F)(F)C(F)(F)C(F)(F)C(F)(F)F` (stereo unspecified): the result in [1], in assay [2], in assay [3], in [4], in assay [5] and in [6] was inactive. For the same compound, the result in [7], in [8] and in assay [9] was inactive.
As to `OC(O)C(F)(F)C(F)(F)F`, the outcome in [1], in assay [2], in assay [3], in assay [4], in assay [5] and in [6] was inactive. Besides, the outcome in [7], in assay [8] and in [9] was inactive.
In the case of `Cc1cc(C)c(O)c(C(C)(C)C)c1`, the AC50 in assay [1] is 20 µM (active); in assay [4], 30.1 µM (active); in assay [5], 29 µM (active); in assay [10], 14.9 µM (active); in assay [6], 20 µM (active); in assay [7] it was 29.5 µM (active). The results for the AC50 in [8] and in assay [9] were 32 µM (active) and 33.9 µM (active), respectively. Further, the outcome in [2] was inactive.
`C=CC(=O)OCC(F)(F)C(F)(F)C(F)(F)COC(=O)C=C`: the AC50 was 23.9 µM (active) and 31 µM (active) in assay [1]; 24.7 µM (active) and 22.7 µM (active) in assay [2]; 41.1 µM (active) and 40.3 µM (active) in assay [4]; 21.8 µM (active) in [5]; 11.2 µM (active) and 8.07 µM (active) in [6]; 25 µM (active) and 33.8 µM (active) in [7]. Moreover, in assay [9], the AC50 was 18 µM (active). Also, the outcome in [5], in assay [8] and in assay [9] was inactive.
On to `NCC(F)(F)C(F)(F)C(F)(F)C(F)(F)C(F)(F)C(F)(F)F`, for which the result in assay [1], in [2], in assay [3], in assay [4], in assay [5] and in [6] was inactive. The result in [7], in [8] and in assay [9] was inactive.
On to `Nc1cc([N+](=O)[O-])cc(Cl)c1O`, for which the result in assay [1], in assay [2], in assay [4], in assay [5], in assay [10] and in assay [6] was inactive. The result in assay [7], in assay [8] and in [9] was inactive.
For `O=C1c2c(O)ccc(Nc3ccc(CCO)cc3)c2C(=O)c2c([N+](=O)[O-])ccc(O)c21`, the result in assay [1], in assay [4] and in [8] was inactive. The AC50 in assay [2] was 34.2 µM (active); in [5] it was 2.47 µM (active); in assay [10], 15.4 µM (active); in assay [6] it was 20 µM (active); in assay [7], 31.3 µM (active); in assay [9] it was 10.7 µM (active).
On to `CCN=C1C=CC(=C(c2ccc(N(CC)CC)cc2)c2ccc(N(CC)CC)cc2)c2ccccc21`, for which the AC50 in assay [1] was 4.77 µM (active) and 4.29 µM (active); in assay [2], 2.92 µM (active) and 3.32 µM (active); in [4], 1.6 µM (active) and 1.67 µM (active); in assay [5] it was 3.21 µM (active); in assay [6], 1.46 µM (active) and 957 nM (active); in assay [7], 1.76 µM (active) and 1.74 µM (active). Besides, in [9], the AC50 is 4.54 µM (active) and 3.14 µM (active). Further, the outcome in assay [5] and in [8] was inactive.
As to `Cc1cnccn1`, in [10], the result was inactive.
